# About 83,000 compounds went through this panel and 20% of them were active in at least one assay; those are over-represented in the sample as a whole.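 The test compound was applied at a single concentration to cells in 96-well plates for 48 hours, and percent growth was recorded.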 A number with no mark means an inactive call. Calls of active or inactive are those of the source. The calls were made as follows: active = growth percent below 10; inactive = the rest.
# Experiments:
# Experiment in all cases: NCI-60 one-dose screen, 48 h (100 = growth as untreated, 0 = no growth, -100 = all killed)
# Conditions in all cases: 10 µM unless noted
# HCT-15 colon = system: HCT-15 colon
# HT29 colon = system: HT29 colon
# SNB-75 CNS = system: SNB-75 CNS
# SNB-19 CNS = system: SNB-19 CNS
# U251 CNS = system: U251 CNS
# PC-3 prostate = system: PC-3 prostate
# UACC-62 melanoma = system: UACC-62 melanoma
# LOX IMVI melanoma = system: LOX IMVI melanoma
# SK-MEL-28 melanoma = system: SK-MEL-28 melanoma
# SK-MEL-2 melanoma = system: SK-MEL-2 melanoma
# EKVX NSCLC = system: EKVX NSCLC
# SN12C renal = system: SN12C renal
# UO-31 renal = system: UO-31 renal
# TK-10 renal = system: TK-10 renal
# ACHN renal = system: ACHN renal
# CAKI-1 renal = system: CAKI-1 renal
# A498 renal = system: A498 renal
# CCRF-CEM leukemia = system: CCRF-CEM leukemia
# MOLT-4 leukemia = system: MOLT-4 leukemia
# SK-MEL-5 melanoma = system: SK-MEL-5 melanoma
SMILES,growth (HCT-15 colon),growth (HT29 colon),growth (SNB-75 CNS),growth (SNB-19 CNS),growth (U251 CNS),growth (PC-3 prostate),growth (UACC-62 melanoma),growth (LOX IMVI melanoma),growth (SK-MEL-28 melanoma),growth (SK-MEL-2 melanoma),growth (EKVX NSCLC),growth (SN12C renal),growth (UO-31 renal),growth (TK-10 renal),growth (ACHN renal),growth (CAKI-1 renal),growth (A498 renal),growth (CCRF-CEM leukemia),growth (MOLT-4 leukemia),growth (SK-MEL-5 melanoma)
COc1ccc(-n2c(/C=C/c3ccc(O)c(OC)c3)cc(/C=C/c3ccc(O)c(OC)c3)nc2=O)cc1,59%,-59.1% (active),54.5%,69.9%,32.4%,53.7%,68.1%,13%,58.5%,84.9%,56.7%,66.6%,47.8%,104%,69.5%,87.4%,113%,15.2%,17.2%,–
COc1ccc(-c2n[nH]nc2-c2cc3ccccc3s2)cc1O,20%,29.9%,35.5%,27.6%,15.8%,16%,33.7%,20.6%,38.4%,32.3%,41.9%,32.4%,40.5%,57%,44.4%,38.9%,1.86% (active),16%,15.1%,–
COc1cc2c(cc1-c1c(C)noc1C)ncc1nc(C3CC3)n([C@H](C)COC(F)F)c12,23.9%,17.3%,34.3%,60.1%,52.8%,39.1%,25.5%,15.5%,63.5%,74.1%,56.9%,71.4%,21.6%,26.5%,–,34.1%,0.499% (active),52%,42.2%,–
CC(C)C[C@@H](NC(=O)[C@@H](Cc1ccccc1)NC(=O)c1cnccn1)B1O[C@H]2[C@H](O)[C@@H](C(=O)NCCCC[C@@H]3NC(=O)[C@@H](Cc4ccccc4)NC(=O)[C@H](CC(=O)O)NC(=O)CNC(=O)[C@H](CCCN=C(N)N)NC3=O)O[C@@H](CN)[C@H]2O1,-54% (active),-73.4% (active),-65.4% (active),-10.1% (active),-58.6% (active),-34.3% (active),-36.7% (active),-86.1% (active),-30.1% (active),-38.5% (active),-12.6% (active),-29.5% (active),-16.4% (active),-79.1% (active),-8.22% (active),-44.2% (active),-94.5% (active),6.17% (active),0.435% (active),–
COC(=O)CNc1nc(N(C)O)nc(N(C)O)n1,30.4%,41.7%,96.4%,47.6%,36.5%,37.9%,42.9%,33.4%,42%,113%,48.2%,49.8%,35.6%,49.6%,23.8%,34.1%,34.5%,15.5%,25.9%,–
O=S(=O)(NCCNc1cc(-c2cn(-c3ccccc3)nc2-c2cccc(O)c2)ccn1)c1ccc(C(F)(F)F)cc1,28.5%,4.36% (active),49.7%,54.4%,36.5%,22.6%,–,23.5%,–,56.2%,52.3%,33.9%,-39.8% (active),–,18.3%,-1.88% (active),52.6%,16.9%,4.81% (active),36.9%
CC1(C)c2ccccc2C(=O)C1(Br)Cc1ccccc1 (configuration not stated),71.3%,67.4%,78.8%,81.1%,91%,77.4%,78.3%,78.7%,95.8%,103%,94.5%,95.4%,56.6%,105%,87.7%,50.5%,89.7%,26.4%,16.4%,–
COc1cccc(-c2nn(-c3ccccc3)cc2-c2ccnc(NCCCNS(=O)(=O)c3ccc(C(F)(F)F)cc3)c2)c1,22.3%,-6.28% (active),47.4%,38%,27.1%,12.9%,–,36%,–,19.3%,46.5%,–,11.3%,42.1%,22.4%,27.2%,20.3%,16.8%,-0.667% (active),-54.2% (active)
CCOC(=O)C1OC1(c1ccccc1)c1ccccc1 (configuration not stated),109%,107%,108%,107%,100%,98.7%,98%,113%,119%,112%,101%,98.7%,88.1%,107%,103%,79.5%,106%,100%,105%,–
COc1ccc(-c2cc(-c3c(C)oc4cc5occc5c(OC)c4c3=O)nc(N)c2C#N)cc1OC,55.6%,67%,40.3%,64.3%,48.9%,62.6%,–,50.2%,–,60.7%,92.8%,–,45.2%,77.1%,65.6%,38.9%,23.7%,43.8%,30.9%,52.7%
CCCCN1CCCCn2c1nc1c2c(=O)n(C)c(=O)n1C,108%,102%,94.1%,104%,95%,108%,101%,99%,117%,91.9%,105%,102%,93.1%,103%,107%,95.5%,–,113%,96.6%,–
O=C1c2cc3c(cc2-c2c1c1ccc(Cl)cc1c(=O)n2C[C@H](O)[C@@H](O)[C@H](O)CO)OCO3,0.364% (active),-14.4% (active),-1.89% (active),7.77% (active),-26.9% (active),12.7%,-86.9% (active),-18.5% (active),-18.8% (active),-67% (active),20.5%,-5.37% (active),-71.6% (active),-48.7% (active),-58.7% (active),-8.82% (active),-77% (active),8.41% (active),2.33% (active),–
CC1=NN(c2ccc(S(=O)(=O)O)cc2Cl)C(=O)C1,112%,109%,90.2%,96.2%,107%,103%,103%,104%,122%,112%,101%,100%,89.2%,101%,105%,85.1%,102%,99.1%,123%,–
Clc1cc(Cl)cc(Nc2ccc3c(OCCCN4CCOCC4)cccc3n2)c1,-46.4% (active),-64.5% (active),54.9%,31.7%,29.1%,42%,14.7%,-85.4% (active),65.6%,87.8%,62.2%,76.1%,28.6%,80.5%,49.9%,56.6%,–,29.5%,22.5%,–
Cc1ccnc2c(OCc3ccccc3)cccc12,90.3%,99.4%,95.4%,100%,92.7%,96.8%,85.8%,87.4%,95.6%,105%,78.6%,88.8%,64.3%,102%,89.3%,86.1%,90.3%,108%,98%,–
Cc1ccc(-c2nc([P+](c3ccccc3)(c3ccccc3)c3ccccc3)c(N3C[C@H]4C[C@H](C3)c3cccc(=O)n3C4)o2)cc1,86.8%,92.3%,74.6%,64.1%,58.8%,–,54.5%,–,62%,87.7%,80.6%,95.2%,–,98.8%,109%,98.5%,–,78.4%,96.6%,68%

# — PubChem BioAssay (NCI)
